According to PubChem BioAssay (Tox21):
Inconclusive results are not listed. Active and inactive are the calls of the source. Unless noted, the call rests on the fitted dose curve; in most records, active means well fitted curve in the direction sought with a large enough effect in the repeat runs; inconclusive means weak or mixed curves; inactive means no such curve, though single readings can be large; an effect the other way counts as inactive or inconclusive.

What was measured:
[1] = qHTS assay to identify small molecule agonists of the TGF-beta/Smad signaling pathway - cell viability counter screen (AID 1346829); further: top concentration of the series differs between compounds; nearly all actives have a fitted effect of over 45% in size
Summary of the method: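 CellTiter-Glo luminescence readout; SBE-bla HEK 293T cells, overnight plating, compound 5 hr at 37 C/5% CO2, then bla substrate 2 hr RT, then CellTiter-Glo 30 min RT.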

[2] = qHTS assay to identify small molecule agonists of the TGF-beta/Smad signaling pathway (AID 1346859; active means well fitted activation curve with a large enough effect in the signal ratio in the repeat runs, not every such curve was filed as active; the % refers to the signal ratio; further: series mostly up to about 77 µM)
Summary of the method: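 Fluorescence (ex 405 nm; em 460 and 530 nm) was read 2 h after LiveBLAzer FRET substrate at RT. The preceding compound treatment of overnight-plated SBE-bla HEK293T cells lasted 5 h at 37 C.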

[3] = target: Thyrotropin-releasing hormone receptor (Homo sapiens) (UniProt P34981); experiment: qHTS assay to identify small molecule antagonists of the thyrotropin-releasing hormone receptor (TRHR) signaling pathway (AID 1346877; active means well fitted inhibition curve with a large enough effect in the repeat runs, not every such curve was filed as active; further: series mostly up to about 51 µM)
Sequence of Thyrotropin-releasing hormone receptor (Homo sapiens) (P34981 whole entry, looked up): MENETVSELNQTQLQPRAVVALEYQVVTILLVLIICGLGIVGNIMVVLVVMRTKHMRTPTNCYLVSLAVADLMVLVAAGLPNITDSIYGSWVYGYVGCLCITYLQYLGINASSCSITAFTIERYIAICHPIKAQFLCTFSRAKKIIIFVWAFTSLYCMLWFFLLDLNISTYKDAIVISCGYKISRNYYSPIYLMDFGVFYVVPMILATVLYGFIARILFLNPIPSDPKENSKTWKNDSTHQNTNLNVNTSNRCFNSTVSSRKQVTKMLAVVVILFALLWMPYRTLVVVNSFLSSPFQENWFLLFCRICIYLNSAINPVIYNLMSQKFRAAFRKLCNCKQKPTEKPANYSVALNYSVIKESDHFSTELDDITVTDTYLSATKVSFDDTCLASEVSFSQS
Summary of the method: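 Cells (TRHR-HEK293) are plated and kept 18 h at 37 °C/5% CO2. A calcium-sensitive dye is added for 2 h, compound follows for 5 min at room temperature, and TRH is then given at 1 nM final.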

[4] = target: Thyrotropin-releasing hormone receptor (Homo sapiens) (UniProt P34981); experiment: qHTS assay to identify small molecule agonists of the thyrotropin-releasing hormone receptor (TRHR) signaling pathway (AID 1346891; calls by dose curve; further: series mostly up to about 58 µM)
Summary of the method: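 Agonist-mode intracellular calcium readout: kinetic fluorescence over 3 min at 1 s intervals after compound addition to TRHR-HEK293 cells (18 h seeded, 2 h dye-loaded at 37 C). Fifteen concentrations, triplicates.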

[5] = Human pregnane X receptor (PXR) small molecule agonists, qHTS cell viability counter screen (AID 1346977); further: nearly all actives have a fitted effect of over 50% in size
Summary of the method: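 Same-well viability read: CellTiter-Fluor added after 23 hr compound exposure, fluorescence measured 1 hr later. Cells were PXR-Luc HepG2 seeded at 2,000/well in 5% charcoal-stripped FBS medium, rested 5 hr before dosing at 37 C.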

[6] = Caspase-3/7 induction in HepG2 cells by small molecules, qHTS assay (AID 1346978); further: nearly all actives have a fitted effect of over 15% in size
Summary of the method: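 Caspase-3/7 induction was measured by Caspase-Glo 3/7 luminescence (30 min, room temperature) after a 17 hr compound exposure of wild-type HepG2 cells seeded at 2,000 per well and pre-incubated 5 hr.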

[7] = Caspase-3/7 induction in CHO-K1 cells by small molecules, qHTS cell viability counter screen (AID 1346979); further: nearly all actives have a fitted effect of over 35% in size
Summary of the method: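 Cytotoxicity counter screen: CellTiter-Fluor added to compound-treated wild-type CHO-K1 cells at 16 h (37C, 5% CO2), fluorescence measured 1 h later; same wells as caspase-3/7 measurement.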

[8] = Caspase-3/7 induction in CHO-K1 cells by small molecules, qHTS assay (AID 1346980); further: nearly all actives have a fitted effect of over 15% in size
Summary of the method: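 Luminescent Caspase-Glo 3/7 read (30min, room temperature) quantified apoptosis induction. Cells were wild-type CHO-K1, treated with compound for 17hr at 37 C and 5% CO2.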

[9] = Caspase-3/7 induction in HepG2 cells by small molecules, qHTS cell viability counter screen (AID 1346981); further: series mostly up to about 92 µM; nearly all actives have a fitted effect of over 30% in size
Summary of the method: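 Steps: seed 2,000 HepG2 cells per well; incubate 5 hr at 37 C; pin-add compounds in DMSO; incubate 16 hr; add CellTiter-Fluor; after 1 hr at 37 C and 5% CO2, read fluorescence.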

[10] = target: Nuclear receptor subfamily 1 group I member 2 (Homo sapiens) (UniProt O75469); experiment: Human pregnane X receptor (PXR) small molecule agonists, qHTS assay (AID 1346982); further: nearly all actives have a fitted effect of over 35% in size; further: potency means the concentration at half of the fitted maximal effect
Sequence of Nuclear receptor subfamily 1 group I member 2 (Homo sapiens) (O75469 whole entry, looked up): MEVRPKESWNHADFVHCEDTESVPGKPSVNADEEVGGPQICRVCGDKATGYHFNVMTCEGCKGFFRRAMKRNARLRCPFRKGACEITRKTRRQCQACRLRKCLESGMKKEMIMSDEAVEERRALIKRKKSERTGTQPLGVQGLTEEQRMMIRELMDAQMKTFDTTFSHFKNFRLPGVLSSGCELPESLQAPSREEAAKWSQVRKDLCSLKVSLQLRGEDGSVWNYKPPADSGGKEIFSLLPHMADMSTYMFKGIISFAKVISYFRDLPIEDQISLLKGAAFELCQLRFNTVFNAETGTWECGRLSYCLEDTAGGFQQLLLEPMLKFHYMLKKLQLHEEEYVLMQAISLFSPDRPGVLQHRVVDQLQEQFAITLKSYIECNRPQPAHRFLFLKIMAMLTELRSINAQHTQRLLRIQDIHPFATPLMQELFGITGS
Summary of the method: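 Agonist mode qHTS: PXR-Luc HepG2 cells plated 5 hr before DMSO-dissolved compounds were pinned in, cultured 24 hr at 37 C, 5% CO2; ONE-Glo luminescence readout.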

[11] = target: Cytochrome P450 2D6 (Homo sapiens) (UniProt P10635); experiment: Cytochrome P450 Family 2 Subfamily D Member 6 (CYP2D6) small molecule antagonists: luciferase reporter qHTS assay (AID 1671196); further: nearly all actives have a fitted effect of over 50% in size; further: potency means the concentration at half of the fitted maximal effect; on activity change, negative = inhibition: series mostly up to about 120 µM
Sequence of Cytochrome P450 2D6 (Homo sapiens) (P10635 whole entry, looked up): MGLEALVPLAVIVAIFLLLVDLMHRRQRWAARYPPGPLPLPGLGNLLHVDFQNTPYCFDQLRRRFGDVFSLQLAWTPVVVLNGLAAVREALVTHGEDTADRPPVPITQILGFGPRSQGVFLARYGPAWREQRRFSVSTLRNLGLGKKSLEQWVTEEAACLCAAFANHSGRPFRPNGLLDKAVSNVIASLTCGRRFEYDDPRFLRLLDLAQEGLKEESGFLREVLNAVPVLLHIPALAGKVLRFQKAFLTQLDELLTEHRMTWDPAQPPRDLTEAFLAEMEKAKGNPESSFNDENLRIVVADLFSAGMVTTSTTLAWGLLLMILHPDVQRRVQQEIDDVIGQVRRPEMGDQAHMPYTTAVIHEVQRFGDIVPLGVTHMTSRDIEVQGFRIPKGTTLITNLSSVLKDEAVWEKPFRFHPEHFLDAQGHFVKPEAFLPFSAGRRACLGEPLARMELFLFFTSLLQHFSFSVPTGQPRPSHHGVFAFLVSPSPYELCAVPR
Summary of the method: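 P450-Glo format: CYP2D6 converts a proluciferin substrate to luciferin in an NADPH-driven reaction lasting 1 h at room temperature. Light output, proportional to CYP2D6 activity, reflects interference by test chemicals.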

[12] = target: Cytochrome P450 2C19 (Homo sapiens) (UniProt P33261); experiment: Cytochrome P450 Family 2 Subfamily C Member 19 (CYP2C19) small molecule antagonists: luciferase reporter qHTS assay (AID 1671197); further: nearly all actives have a fitted effect of over 65% in size; further: potency means the concentration at half of the fitted maximal effect; on activity change, negative = inhibition: series mostly up to about 120 µM
Sequence of Cytochrome P450 2C19 (Homo sapiens) (P33261 whole entry, looked up): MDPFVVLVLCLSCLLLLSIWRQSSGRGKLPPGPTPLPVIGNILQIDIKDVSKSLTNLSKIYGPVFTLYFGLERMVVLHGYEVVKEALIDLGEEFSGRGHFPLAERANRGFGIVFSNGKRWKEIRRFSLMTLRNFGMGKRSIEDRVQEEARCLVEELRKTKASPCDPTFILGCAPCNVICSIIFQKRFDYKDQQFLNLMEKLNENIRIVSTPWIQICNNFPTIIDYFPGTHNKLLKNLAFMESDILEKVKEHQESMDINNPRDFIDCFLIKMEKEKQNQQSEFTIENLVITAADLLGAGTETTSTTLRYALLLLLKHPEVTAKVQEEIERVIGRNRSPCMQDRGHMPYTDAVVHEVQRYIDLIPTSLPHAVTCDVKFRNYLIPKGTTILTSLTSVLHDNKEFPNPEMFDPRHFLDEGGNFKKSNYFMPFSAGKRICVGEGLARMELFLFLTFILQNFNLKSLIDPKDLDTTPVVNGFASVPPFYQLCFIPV
Summary of the method: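 Enzyme-substrate mix with proluciferin substrate (P450-Glo CYP2C19 system) preincubated with compounds 10 min at room temperature; NADPH regeneration solution added, 37C for 1 h; detection reagent stops reaction, luminescence read after 20 min. Ketoconazole positive control.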

[13] = target: Cytochrome P450 2C9 (Homo sapiens) (UniProt P11712); experiment: Cytochrome P450 Family 2 Subfamily C Member 9 (CYP2C9) small molecule antagonists: luciferase reporter qHTS assay (AID 1671198); further: nearly all actives have a fitted effect of over 50% in size; further: potency means the concentration at half of the fitted maximal effect; on activity change, negative = inhibition: series mostly up to about 120 µM
Sequence of Cytochrome P450 2C9 (Homo sapiens) (P11712 whole entry, looked up): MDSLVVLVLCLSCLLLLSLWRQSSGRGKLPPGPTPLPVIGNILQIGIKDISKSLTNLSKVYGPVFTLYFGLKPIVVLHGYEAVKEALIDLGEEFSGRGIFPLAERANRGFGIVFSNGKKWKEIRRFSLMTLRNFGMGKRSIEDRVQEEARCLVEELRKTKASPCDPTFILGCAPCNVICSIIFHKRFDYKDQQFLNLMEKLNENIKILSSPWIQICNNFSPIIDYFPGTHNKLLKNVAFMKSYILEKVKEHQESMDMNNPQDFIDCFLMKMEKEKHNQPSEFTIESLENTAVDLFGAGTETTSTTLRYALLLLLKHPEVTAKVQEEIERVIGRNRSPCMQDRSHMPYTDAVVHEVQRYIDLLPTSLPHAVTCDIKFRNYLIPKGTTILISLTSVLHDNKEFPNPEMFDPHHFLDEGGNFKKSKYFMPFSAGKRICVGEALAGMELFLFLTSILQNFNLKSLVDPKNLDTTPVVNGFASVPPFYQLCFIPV
Summary of the method: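 Enzyme-substrate mix preincubated with compound 10 min at room temperature; reaction started with NADPH regeneration solution, 1 h 37C. Luminescent luciferin product read after 20 min detection reagent.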

[14] = target: Cytochrome P450 1A2 (Homo sapiens) (UniProt P05177); experiment: Cytochrome P450 Family 1 Subfamily A Member 2 (CYP1A2) small molecule antagonists: luciferase reporter qHTS assay (AID 1671199); further: nearly all actives have a fitted effect of over 50% in size; further: potency means the concentration at half of the fitted maximal effect; on activity change, negative = inhibition: series mostly up to about 120 µM
Sequence of Cytochrome P450 1A2 (Homo sapiens) (P05177 whole entry, looked up): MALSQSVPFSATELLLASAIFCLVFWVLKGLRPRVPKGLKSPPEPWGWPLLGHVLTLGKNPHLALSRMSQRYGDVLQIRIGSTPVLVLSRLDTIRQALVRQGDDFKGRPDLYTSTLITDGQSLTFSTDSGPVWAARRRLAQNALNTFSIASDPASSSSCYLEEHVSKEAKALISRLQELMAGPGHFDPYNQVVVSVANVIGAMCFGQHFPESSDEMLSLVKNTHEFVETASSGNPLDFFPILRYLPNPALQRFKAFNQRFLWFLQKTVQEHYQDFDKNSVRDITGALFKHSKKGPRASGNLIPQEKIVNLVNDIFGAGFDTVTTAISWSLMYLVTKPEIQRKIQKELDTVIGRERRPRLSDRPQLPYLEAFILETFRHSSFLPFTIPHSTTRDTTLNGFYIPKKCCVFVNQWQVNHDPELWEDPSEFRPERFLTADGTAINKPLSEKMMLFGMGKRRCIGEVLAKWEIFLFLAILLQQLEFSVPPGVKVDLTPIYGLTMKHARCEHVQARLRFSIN
Summary of the method: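 Inhibition of CYP1A2 conversion of proluciferin to luciferin, detected by luminescence. Reaction run 1 h at room temperature with NADPH regeneration after brief compound preincubation.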

[15] = target: Voltage-gated inwardly rectifying potassium channel KCNH2 (Homo sapiens) (UniProt Q12809); experiment: Human Ether-a-go-go-Related Gene (hERG) channel small molecule antagonists: fluorescence cell-based qHTS assay (AID 1671200)
Sequence of Voltage-gated inwardly rectifying potassium channel KCNH2 (Homo sapiens) (Q12809 whole entry, looked up): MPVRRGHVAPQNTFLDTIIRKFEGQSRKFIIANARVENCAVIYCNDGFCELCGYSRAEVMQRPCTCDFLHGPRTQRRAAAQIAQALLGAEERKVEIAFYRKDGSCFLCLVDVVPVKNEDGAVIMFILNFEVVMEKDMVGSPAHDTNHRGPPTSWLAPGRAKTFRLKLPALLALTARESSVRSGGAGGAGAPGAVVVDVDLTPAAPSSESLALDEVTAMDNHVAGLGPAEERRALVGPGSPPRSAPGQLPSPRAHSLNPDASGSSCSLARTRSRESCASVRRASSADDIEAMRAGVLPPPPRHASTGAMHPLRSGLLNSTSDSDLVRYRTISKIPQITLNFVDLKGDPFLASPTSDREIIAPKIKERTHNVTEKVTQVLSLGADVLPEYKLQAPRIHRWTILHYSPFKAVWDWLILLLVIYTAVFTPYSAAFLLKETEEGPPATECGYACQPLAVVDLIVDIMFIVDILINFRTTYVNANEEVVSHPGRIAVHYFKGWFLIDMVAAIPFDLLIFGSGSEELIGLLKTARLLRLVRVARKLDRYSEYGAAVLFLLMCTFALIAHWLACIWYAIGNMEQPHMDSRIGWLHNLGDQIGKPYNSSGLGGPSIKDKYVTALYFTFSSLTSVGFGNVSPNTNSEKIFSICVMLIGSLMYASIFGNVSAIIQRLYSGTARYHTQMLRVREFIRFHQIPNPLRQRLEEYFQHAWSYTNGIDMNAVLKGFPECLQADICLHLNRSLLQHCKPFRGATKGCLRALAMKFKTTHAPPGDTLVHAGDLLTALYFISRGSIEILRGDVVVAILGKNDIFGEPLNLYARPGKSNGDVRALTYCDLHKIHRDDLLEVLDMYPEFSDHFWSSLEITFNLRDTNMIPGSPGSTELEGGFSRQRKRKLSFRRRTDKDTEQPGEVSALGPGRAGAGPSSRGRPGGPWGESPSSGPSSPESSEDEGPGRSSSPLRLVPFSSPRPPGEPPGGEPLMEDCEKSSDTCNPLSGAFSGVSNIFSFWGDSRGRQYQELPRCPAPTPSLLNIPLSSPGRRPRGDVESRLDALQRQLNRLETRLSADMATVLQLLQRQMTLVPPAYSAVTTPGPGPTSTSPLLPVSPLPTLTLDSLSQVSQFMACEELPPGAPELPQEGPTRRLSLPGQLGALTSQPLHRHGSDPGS
Summary of the method: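 Thallium flux as potassium surrogate: FluxOR II dye loaded 1 h at room temperature into hERG-expressing U2OS cells, then stimulus buffer added after 10 min. Kinetic 480 nm excitation/540 nm emission read, 2 min.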

[16] = target: Cytochrome P450 3A4 (Homo sapiens) (UniProt P08684); experiment: Cytochrome P450 Family 3 Subfamily A Member 4 (CYP3A4) small molecule antagonists: luciferase reporter qHTS assay (AID 1671201); further: nearly all actives have a fitted effect of over 50% in size; further: potency means the concentration at half of the fitted maximal effect; on activity change, negative = inhibition: series mostly up to about 120 µM
Sequence of Cytochrome P450 3A4 (Homo sapiens) (P08684 whole entry, looked up): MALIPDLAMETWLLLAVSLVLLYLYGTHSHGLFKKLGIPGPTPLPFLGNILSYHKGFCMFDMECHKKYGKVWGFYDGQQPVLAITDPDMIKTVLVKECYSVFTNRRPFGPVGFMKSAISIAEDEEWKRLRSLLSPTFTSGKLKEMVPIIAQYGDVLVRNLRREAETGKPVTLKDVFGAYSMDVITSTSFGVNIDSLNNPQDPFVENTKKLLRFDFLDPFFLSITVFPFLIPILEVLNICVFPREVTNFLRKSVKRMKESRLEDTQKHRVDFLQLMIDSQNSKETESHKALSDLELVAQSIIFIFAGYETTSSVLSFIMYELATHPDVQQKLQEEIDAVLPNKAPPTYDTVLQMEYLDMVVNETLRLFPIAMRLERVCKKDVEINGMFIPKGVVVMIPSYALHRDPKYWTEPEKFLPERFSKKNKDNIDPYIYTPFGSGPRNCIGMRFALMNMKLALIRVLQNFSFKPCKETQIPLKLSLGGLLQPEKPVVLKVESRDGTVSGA
Summary of the method: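 Recombinant human CYP3A4 converts a proluciferin substrate to luciferin over 1 h at room temperature after NADPH regeneration solution is added (compound preincubated 10 min); detection reagent stops reaction, luminescence read 20 min later as relative units.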

[17] = target: Nuclear receptor subfamily 1 group I member 2 (Rattus norvegicus) (UniProt Q9R1A7); experiment: Rat pregnane X receptor (rPXR) activation by small molecules, qHTS assay (AID 1346983); details: rPXR luciferase reporter cells, One-Glo luminescence, 24 h; hits give high values; further: nearly all actives have a fitted effect of over 20% in size
Sequence of Nuclear receptor subfamily 1 group I member 2 (Rattus norvegicus) (Q9R1A7 whole entry, looked up): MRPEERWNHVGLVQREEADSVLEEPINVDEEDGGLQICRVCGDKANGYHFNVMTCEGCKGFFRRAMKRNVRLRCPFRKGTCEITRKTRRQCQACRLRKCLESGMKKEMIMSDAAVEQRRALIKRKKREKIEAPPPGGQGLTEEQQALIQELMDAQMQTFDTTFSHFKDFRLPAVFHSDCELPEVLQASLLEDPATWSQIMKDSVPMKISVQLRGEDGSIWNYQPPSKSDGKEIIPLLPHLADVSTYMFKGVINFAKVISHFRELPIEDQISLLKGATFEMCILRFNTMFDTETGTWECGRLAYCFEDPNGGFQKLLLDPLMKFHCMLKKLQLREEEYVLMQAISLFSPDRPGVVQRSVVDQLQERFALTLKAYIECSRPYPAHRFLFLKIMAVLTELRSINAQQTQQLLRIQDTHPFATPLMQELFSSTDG
Summary of the method: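 Luminescent readout (One-Glo luciferase, 30 min room temperature) followed 24 hr compound treatment at 37 C of rPXR cells plated 2,000 per well and preincubated 5hr; qHTS format with compounds delivered in DMSO.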

[18] = target: Nuclear receptor subfamily 1 group I member 2 (Homo sapiens) (UniProt O75469); experiment: CYP3A4 induction through human pregnane X receptor (PXR) by small molecules, qHTS assay (AID 1346984); further: nearly all actives have a fitted effect of over 40% in size
Summary of the method: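 Steps: seed DPX-2 cells, 5 hr at 37C; pin-transfer compounds; 24 hr at 37C; add Luciferin-IPA (3uM final), 3 hr at 37C; add One-Glo, 30 min RT; read luminescence.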

[19] = target: Nuclear receptor subfamily 1 group I member 2 (Homo sapiens) (UniProt O75469); experiment: Human pregnane X receptor (PXR) activation by small molecules, qHTS assay (AID 1346985); further: nearly all actives have a fitted effect of over 40% in size
Summary of the method: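 DPX-2 cells (HepG2 co-transfected with a PXR response element and a CYP3A4-promoter luciferase construct) were seeded at 2,000 per well, rested 5 hr at 37C, then exposed to DMSO-dissolved compounds for 24 hr. Activation was read as luciferase luminescence.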
On the % scale 0 is the no-effect control and ±100 the full control effect.

CC(C)c1ccc(C=O)cc1
inactive: outcome [1] | outcome [2] | outcome [3] | outcome [4] | outcome [5] | outcome [6] | Potency [7] | outcome [8] | outcome [9] | Potency [10] | Potency [11] | Potency [12] | Potency [13] | Potency [14] | Potency [15] | Potency [16]

CC(C)NC(=O)c1ccc(C=O)cc1
inactive: outcome [1] | outcome [2] | outcome [3] | outcome [4] | outcome [5] | outcome [6] | Potency [7] | outcome [8] | outcome [9] | Potency [10] | Potency [11] | Potency [12] | Potency [13] | Potency [15]

O/N=C/C=N/O
active: Potency [11] 39.9 µM
inactive: outcome [1] | outcome [2] | outcome [3] | outcome [4] | outcome [5] | outcome [6] | Potency [7] | outcome [8] | outcome [9] | Potency [10] | Potency [12] | Potency [13] | Potency [14] | Potency [15] | Potency [16]

CC1=NN(c2ccc(S(=O)(=O)O)cc2)C(=O)C1
active: Potency [12] 79.6 µM
inactive: outcome [1] | outcome [2] | outcome [3] | outcome [4] | outcome [5] | outcome [6] | Potency [7] | outcome [8] | outcome [9] | Potency [10] | Potency [11] | Potency [13] | Potency [14] | Potency [15] | Potency [16]

CCCCOC(=O)[C@H](C)O
inactive: outcome [1] | outcome [2] | outcome [3] | outcome [4] | outcome [5] | outcome [6] | Potency [7] | outcome [8] | outcome [9] | Potency [10] | Potency [11] | Potency [12] | Potency [13] | Potency [14] | Potency [15] | Potency [16]

Cc1c(NC(=O)c2cccnc2)c(=O)n(-c2ccccc2)n1C
inactive: outcome [1] | outcome [2] | outcome [3] | outcome [4] | outcome [5] | outcome [6] | Potency [7] | outcome [8] | outcome [9] | Potency [10] | max activation [17] -1.68% | Potency [18] | Potency [19] | Potency [11] | Potency [13] | Potency [15]

N[C@@H](CSCCCO)C(=O)O
inactive: activity change, negative = cytotoxicity [1] 6.47% [at 15.8 µM] | activation [2] 6.83% [at 15.8 µM] | activity, negative = inhibition [3] -0.484% [at 10.5 µM] | activation [4] -0.038% [at 11.8 µM] | activity change, negative = cytotoxicity [5] 9.45% [at 19 µM] | caspase activation [6] -0.396% [at 19 µM] | activity change, negative = cytotoxicity [7] 1.3% [at 19 µM] | caspase-3/7 activation [8] 0.125% [at 19 µM] | activity change, negative = cytotoxicity [9] -2.1% [at 19 µM] | activation [10] -4.99% [at 19 µM] | max activation [17] -2.52% | Potency [18] | Potency [19] | activity change, negative = inhibition [11] -4.36% [at 23.6 µM] | activity change, negative = inhibition [12] 3.16% [at 23.6 µM] | activity change, negative = inhibition [13] 4.77% [at 23.6 µM] | activity change, negative = inhibition [15] 17.6% [at 15.8 µM]

CN(C)CCOC(=O)C(c1ccccc1)C1(O)CCCC1 (stereo not given)
inactive: outcome [1] | outcome [2] | outcome [3] | outcome [4] | outcome [5] | outcome [6] | Potency [7] | outcome [8] | outcome [9] | Potency [10] | max activation [17] 3.01% | Potency [18] | Potency [19] | Potency [13] | Potency [14] | Potency [15] | Potency [16]

CC(C)[C@H]1CC[C@H](C)C[C@@H]1O
inactive: outcome [1] | outcome [2] | outcome [3] | outcome [4] | outcome [5] | outcome [6] | Potency [7] | outcome [8] | outcome [9] | Potency [11] | Potency [12] | Potency [13] | Potency [14] | Potency [15] | Potency [16]
active: Potency [10] 55.4 µM

CCCCCCC1(C)CCC(=O)O1 (stereo not given)
inactive: outcome [1] | outcome [2] | outcome [3] | outcome [4] | outcome [5] | outcome [6] | Potency [7] | outcome [8] | outcome [9] | Potency [10] | Potency [11] | Potency [12] | Potency [13] | Potency [15] | Potency [16]

CCC(C)C(=O)OCCc1ccccc1 (stereo not given)
inactive: outcome [1] | outcome [2] | outcome [3] | outcome [4] | outcome [5] | outcome [6] | Potency [7] | outcome [8] | outcome [9] | Potency [10] | Potency [12] | Potency [13] | Potency [14] | Potency [15] | Potency [16]

c1ccc(B(c2ccccc2)c2ccccc2)cc1
inactive: outcome [1] | outcome [2] | outcome [3] | outcome [4] | outcome [5] | outcome [6] | Potency [7] | outcome [8] | Potency [15]
active: Potency [10] 30.6 µM | Potency [11] 31.7 µM | Potency [12] 17.8 µM | Potency [13] 31.7 µM | Potency [16] 35.5 µM

CCCC(=O)OCCC(C)CCC=C(C)C (stereo not given)
active: Potency [13] 20 µM | Potency [14] 39.9 µM
inactive: outcome [1] | outcome [2] | outcome [3] | outcome [4] | outcome [5] | outcome [6] | Potency [7] | outcome [8] | outcome [9] | Potency [10] | Potency [15]

CC(=O)c1cc(C)oc1C
inactive: outcome [1] | outcome [2] | outcome [3] | outcome [4] | outcome [5] | outcome [6] | Potency [7] | outcome [8] | outcome [9] | Potency [10] | Potency [11] | Potency [13] | Potency [15]
active: Potency [12] 32.9 µM

O=C(O)c1cc2ccccc2nc1C(=O)O
inactive: outcome [1] | outcome [2] | outcome [3] | outcome [4] | outcome [5] | outcome [6] | Potency [7] | outcome [8] | outcome [9] | Potency [10] | Potency [11] | Potency [12] | Potency [13] | Potency [15] | Potency [16]
